Screening results deposited in PubChem BioAssay by National Center for Advancing Translational Sciences (NCATS).
A selection: hits, their analogues and other compounds. The true share with any hit is near 13%.
Pf growth 48h – P. falciparum growth inhibition at 48 hours (one generation); Potency, µM (highest dose often 28.7 µM), for inactives: at the top dose activity change, negative = inhibition, hits mostly inhibitors; P. falciparum luciferase growth in erythrocytes, 48 h; AID 504832; 5.9% of 310,000 active; also: potency is read from the fitted curve at half-maximal effect
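Read-out is firefly luciferase luminescence from an integrated reporter in P. falciparum, so falling signal marks reduced parasite growth. Infected erythrocytes were at 2% hematocrit and 0.1% parasitemia (final) in Albumax-supplemented RPMI 1640.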
Pf growth 96h – inhibits malaria parasite growth, 96 h. P. falciparum luciferase reporter growth, 96 h. Potency, µM (titrated, usually from 28.7 µM), inactives show at the top dose activity change, negative = inhibition, most hits filed as inhibitors. 6.9% of 320,000 active. AID 504834; also: potency is read from the fitted curve at half-maximal effect
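Plates of compound plus infected erythrocytes (2% hematocrit, 0.05% parasitemia final) incubate 96 hours, 37 C, 5% CO2. Detection reagent added; reduced luminescence from the parasites' luciferase reporter flags inhibition.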
HCMV inh – blocks human cytomegalovirus replication | HFF cells, HCMV-luciferase reporter, 72 h; hits give low values | activity change, negative = inhibition, % at 57.5 µM | 4.5% of 410,000 active | AID 1259415; in the data active = activity change below about -60%; inconclusive = no clear call, values can overlap the other calls; inactive = above about -39%
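Screen run at 2 compound doses on HFFs infected with reporter HCMV, MOI 1 PFU/cell. Luciferase activity from cell lysates at 72 h post infection gave inhibition relative to buffer-only and Salinomycin wells.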
HCV inh – inhibitors of hepatitis C virus infection | AID 651820 | 3.4% of 340,000 active | Huh7.5.1 HCVcc-Cre infection, luciferase reporter, 44 h | Potency, µM (series often up to 41.8 µM), for inactives: at the highest dose activity change, negative = inhibition, usual class: inhibitors; also: potency is read from the fitted curve at half-maximal effect
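Cells (1,000/well) were plated 4 h before compound, then infected with HCVcc-Cre virus (~0.5 moi). After 44 h further culture, infection was read as luciferase luminescence following a 15 min substrate incubation at room temperature.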
Active calls of the source: *; ? = inconclusive; nt = no result given; ! = repeats disagree; [ ] = dose if it differs, or a comment. Unless noted, calls follow the shape of the dose curve; as a rule, active = well fitted inhibition curve with a large enough effect; inconclusive = small, poorly fitted or top-dose-only effect, or another doubt; inactive = no such curve, though single readings can be large or run the other way. % is scaled to controls: 0 for no effect and ±100 for the full control effect.

SMILES	Pf growth 48h	Pf growth 96h	HCMV inh	HCV inh
CCCN(CCC)c1nn2c(=O)c(C(=O)NCc3cccc(OC)c3)cnc2s1	nt	nt	20	nt
COc1cccc(-c2n[nH]c3c2CCC3)c1	?	95%	-4	-7%
O=C(Cc1c(F)cccc1Cl)Nc1ccccc1C(=O)N1CCCCC1	7%	15%	-10	19%
COc1ccc([C@H]2[C@H](C(=O)C(C)(C)C)N3N=Cc4ccccc4C3[C@]23N=C(c2ccccc2)OC3=O)cc1 (stereo partly specified)	13µM*	9.3µM*	26	-14%
CC(=O)Nc1ccc(NC(=O)C2C3C=CC(C3)C2C(=O)O)cc1 (stereo unspecified)	6%	1.7µM*	40	14%
O=C(NCCCn1ccnc1)c1cc(-c2ccncc2)nc2ccccc12	-21%	-3%	-25	2%
O=c1cc(O)c2sc(Nc3cccc(C(F)(F)F)c3)nc2[nH]1	?	0%	-40	11%
CSc1ccc(C(=O)C2CCCN(Cc3cccc4nccnc34)C2)cc1 (stereo unspecified)	10µM*	?	-9	-19%
O=C(CSc1nnc(-c2cccnc2)o1)Nc1ccc(Br)cc1	44%	23%	-10	12%
CCOc1cc(/C=C2\COc3ccccc3C2=O)cc(Br)c1OCC(=O)N(C)C	?	10µM*	-39	?
Cc1ccc(C2N=C(N)Nc3nc(=O)c4ccccc4n32)cc1 (stereo unspecified)	?	9.3µM*	49	9%
COc1cc(/C=N/NC(=O)c2cc(C34CC5CC(CC(C5)C3)C4)[nH]n2)ccc1O	?	12µM*	48	9%
Cc1cccc(Nc2nnc(SCC(=O)c3c(N)n(C4CC4)c(=O)[nH]c3=O)s2)c1	-18%	6.6µM*	-14	16%
COC(=O)C1=C(c2ccc(-c3ccccc3)c(F)c2)C[C@@H]2CC[C@H]1N2C(=O)NCCNC(C)=O	?	-6%	-19	-9%
COc1cc(OC)cc(-c2nnc(SCC(=O)N(C(C)C)C(C)C)o2)c1	7.4µM*	65%	55	-9%
CCN(CC)C(=O)Cn1c(=O)cc(C)c2c(C)nn(-c3ccc(C)cc3)c21	nt	nt	8	nt
C[N+](C)(C)CCOC(=O)C(O)(c1ccccc1)c1ccccc1	0%	11µM*	nt	nt
CCCCOC(=O)c1ccc(NC(=O)c2cc(-c3cccs3)on2)cc1	nt	nt	10	nt
CCN1C(=O)c2ccccc2Sc2ccc(NC(=O)Nc3ccc(Br)c(C)c3)cc21	nt	nt	-102*	nt
O=C(NCCCn1ccnc1)c1cc(-c2ccc(Cl)cc2)nc2ccccc12	?	28%	20	11µM*
COC(=O)C1=C(c2ccccc2OCc2ccccc2)C[C@@H]2CC[C@H]1N2C(=O)NCc1cccc(F)c1	9.3µM*	?	39	?
COC(=O)c1ccc(CNC(=O)c2ccc(S(=O)(=O)N(C)c3ccccc3OC)cc2)cc1	?	?	-13	8.9µM*
Cc1ccccc1Nc1nc(-c2sc(NC(=O)c3ccccc3)nc2C)cs1	9.3µM*	12µM*	nt	nt
Cc1ccc(NC(=O)N2CC3CCCN3c3ccccc32)c(C)c1 (stereo unspecified)	nt	nt	9	nt
COc1ccc(S(=O)(=O)N2CCN(Cc3nc4ccc(C)cc4o3)CC2)cc1OC	nt	nt	-14	nt
SMILES	Pf growth 48h	Pf growth 96h	HCMV inh	HCV inh
Cc1cccn2c(=O)cc(COc3ccc(NC(=O)COc4ccc(F)cc4)cc3)nc12	nt	nt	-6	nt
COC(=O)CNC(=O)Cn1c(=O)n(Cc2ccc(F)cc2)c(=O)c2sccc21	44%	12µM*	-9	18%
COc1cccc(CNC(=O)Cn2nc(C)n3c(cc4cc(C)ccc43)c2=O)c1OC	nt	nt	32	nt
CCc1nc2cccnc2n1-c1ccc(CC(=O)O)cc1	-18%	10µM*	-8	-4%
CC(CCc1ccccc1)NCC#N (stereo unspecified)	-5%	10%	-61*	15%
CSc1ccc(Cn2c(C)c(C(=O)NCc3ccc4c(c3)OCCO4)sc2=O)cc1	nt	nt	-74*	nt
O=C(Nc1ccc(Nc2ccncc2)cc1)c1ccc(Nc2ccnc3ccc([N+](=O)[O-])cc23)cc1[N+](=O)[O-]	1.5µM*	0.52µM*	-23	-28%
O=C(Nc1ccccc1F)Nc1ccccc1N1CCCCC1	?	?	-83*	14µM*
COc1ccccc1CNS(=O)(=O)c1ccc(-c2cc(C)no2)cc1	?	-19%	-60*	?
O=C(CSc1nnc(CNc2cccc(C(F)(F)F)c2)n1Cc1ccco1)NCc1ccco1	-27%	-25%	43	2%
CC(=O)N1CCOc2ccc(S(=O)(=O)N(C)c3cccc(C)c3)cc21	0%	-24%	-8	?
Cn1nc(C(C)(C)C)cc1C(=O)O	12%	9.3µM*	-8	27%
COc1ccc(C(=O)C2CCCN(Cc3ccccn3)C2)c(OC)c1 (stereo unspecified)	?	3%	-21	-4%
CC1=C(C(=O)Nc2ccccc2C)C(c2ccncc2)n2nc(SCc3ccccc3)nc2N1 (stereo unspecified)	nt	nt	4	nt
O=C(C[n+]1cnn(CC(=O)c2ccc(Cl)cc2Cl)c1)c1ccc([N+](=O)[O-])cc1	3.7µM*	?	58	?
Cc1cc(Nc2nc3ccccc3nc2Cl)n(-c2ccc([N+](=O)[O-])cc2)n1	nt	1µM*	43	?
CC(C)OCCCNC(=O)CCCn1c(SCC(N)=O)nc2c(sc3ccccc32)c1=O	nt	nt	-25	nt
O=c1c2ccccc2cnn1CCOc1cccc(Br)c1	?	9.3µM*	29	?
Cn1c(Cc2ccccc2)[n+](C)c2ccccc21	?	?	-18	?
COc1ccc(-c2nc(SCCOc3cc(C)ccc3C(C)C)n3[nH]c(=O)cc3n2)cc1	nt	nt	7	nt
S=C(NC1CCCCC1)N(CCc1nc2ccccc2[nH]1)C1CCCC1	?	13µM*	?	-29%
Cc1ccc(S(=O)Cc2nc(-c3ccc(C(=O)NC(C)c4ccccc4)cc3)oc2C)cc1 (stereo unspecified)	nt	nt	-23	nt
COc1ccc(N2CC(O)=C(c3n(C)c4ccccc4[n+]3C)C2=N)cc1	nt	-15%	-81*	-16%
COC(COC(N)=O)C1=C(N2CC2)C(=O)C(C)=C(N2CC2)C1=O (stereo unspecified)	nt	nt	-5	0.56µM*
Cc1ccc(C23CC4CC(CC(NC(=O)NN)(C4)C2)C3)cc1	?	-13%	0	10%
SMILES	Pf growth 48h	Pf growth 96h	HCMV inh	HCV inh
FC(F)(F)c1ccc(Oc2ccc3ccccc3c2Br)nc1	?	2.9µM*	28	?
CCc1ccccc1NC(=O)Cn1c(=O)n(CCc2ccccc2)c(=O)c2sc3ccccc3c21	nt	nt	-6	nt
CCC(=O)c1ccc(O)c(CC=C(C)C)c1	?	?	-64*	-17%
COc1ccc(NS(=O)(=O)c2ccc(N3CCOCC3)c(NC(=O)c3cccc(F)c3)c2)cc1	?	?	-78*	-45%
CCC1=NN(C(=O)COc2ccccc2)C(O)(c2ccncc2)C1 (stereo unspecified)	1%	-4%	-31	19%
COC(=O)c1ccc2nc(-c3ccc4c(c3)OCO4)cn2c1	110%	205%	-9	1%
COc1cc(OC)c(OC)cc1CNC(=O)c1ccc(S(=O)(=O)N2CC(C)OC(C)C2)cc1 (stereo unspecified)	?	10µM*	-3	9%
